# Where “and” joins values, the source holds several entries; their conditions need not be identical. Equal entries are not always repeated. Where two headings read alike, the source gives them in different places.
# Assays:
# PRKCD = details: concentration: 1 μM, replicates: in singlicate, n = 1
# PRKCE = details: concentration: 1 μM, replicates: in singlicate, n = 1
# PRKCH = details: concentration: 1 μM, replicates: in singlicate, n = 1
# PRKCI = details: concentration: 1 μM, replicates: in singlicate, n = 1
# PRKCQ = details: concentration: 1 μM, replicates: in singlicate; n = 1
# PRKD1 = details: concentration: 1 μM, replicates: in singlicate, n = 1
# PRKD2 = details: concentration: 1 μM, replicates: in singlicate, n = 1
# PRKD3 = details: concentration: 1 μM, replicates: in singlicate, n = 1
# PRKG1 = details: concentration: 1 μM, replicates: in singlicate, n = 1
# PRKG2 = details: concentration: 1 μM, replicates: in singlicate, n = 1
# PRKR = system: T1, PRKR; details: concentration: 1 μM, replicates: in singlicate; n = 1
# T1 construct: gene EIF2AK2
# PRKX = details: concentration: 1 μM, replicates: in singlicate; n = 1
# PRP4 = details: concentration: 1 μM, replicates: in singlicate; n = 1
# PYK2 = system: T2, PYK2; details: concentration: 1 μM, replicates: in singlicate; n = 1
# T2 construct: gene PTK2B
# QSK = details: concentration: 1 μM, replicates: in singlicate, n = 1
# RAF1 = details: concentration: 1 μM, replicates: in singlicate, n = 1
# RET = details: concentration: 1 μM, replicates: in singlicate, n = 1
# RIOK1 = details: concentration: 1 μM, replicates: in singlicate, n = 1
# RIOK2 = details: concentration: 1 μM, replicates: in singlicate, n = 1
# RIOK3 = details: concentration: 1 μM, replicates: in singlicate, n = 1
# 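Also: KINOMEscan kinase panel screen.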
smiles,measurement,setting,value
COC(=O)c1cccc(NC(=O)NCCNc2ccnc(Nc3ccc(F)cc3)n2)c1 [GSK1379883],%Inh,PRKCD,0%
same,%Inh,PRKCE,6%
same,%Inh,PRKCH,34%
same,%Inh,PRKCI,24%
same,%Inh,PRKCQ,0%
same,%Inh,PRKD1,21%
same,%Inh,PRKD2,35%
same,%Inh,PRKD3,0%
same,%Inh,PRKG1,7%
same,%Inh,PRKG2,0%
same,%Inh,PRKR,0%
same,%Inh,PRKX,4%
same,%Inh,PRP4,46%
same,%Inh,PYK2,0%
same,%Inh,QSK,0%
same,%Inh,RAF1,11%
same,%Inh,RET,0%
same,%Inh,RIOK1,23%
same,%Inh,RIOK2,0%
same,%Inh,RIOK3,31%
CN1CCC(n2cnc(-c3ccc(F)cc3)c2-c2ccnc(NC3CCNCC3)n2)CC1 [SB-229482],%Inh,PRKCD,1%
same,%Inh,PRKCE,27%
same,%Inh,PRKCH,0%
same,%Inh,PRKCI,0%
same,%Inh,PRKCQ,13%
same,%Inh,PRKD1,0%
same,%Inh,PRKD2,0%
same,%Inh,PRKD3,0%
same,%Inh,PRKG1,0%
same,%Inh,PRKG2,17%
same,%Inh,PRKR,0%
same,%Inh,PRKX,0%
same,%Inh,PRP4,0%
same,%Inh,PYK2,11%
same,%Inh,QSK,0%
same,%Inh,RAF1,46%
same,%Inh,RET,20%
same,%Inh,RIOK1,25%
same,%Inh,RIOK2,8%
same,%Inh,RIOK3,22%
Cc1ccc(O)cc1Nc1cc(C(F)(F)F)nc2ccc(-c3ccncc3)cc12 [GW630823],%Inh,PRKCD,0%
same,%Inh,PRKCE,0%
same,%Inh,PRKCH,0%
same,%Inh,PRKCI,0%
same,%Inh,PRKCQ,0%
same,%Inh,PRKD1,3%
same,%Inh,PRKD2,0%
same,%Inh,PRKD3,29%
same,%Inh,PRKG1,7%
same,%Inh,PRKG2,0%
same,%Inh,PRKR,0%
same,%Inh,PRKX,8%
same,%Inh,PRP4,0%
same,%Inh,PYK2,17%
same,%Inh,QSK,0%
same,%Inh,RAF1,0%
same,%Inh,RET,9%
same,%Inh,RIOK1,14%
same,%Inh,RIOK2,0%
same,%Inh,RIOK3,13%
CS(=O)(=O)CCNCc1nc(-c2ccc3ncnc(Nc4ccc(OCc5cccc(F)c5)c(Cl)c4)c3c2)cs1.Cl [GW583340],%Inh,PRKCD,0%
same,%Inh,PRKCE,0%
same,%Inh,PRKCH,0%
same,%Inh,PRKCI,13%
same,%Inh,PRKCQ,0%
same,%Inh,PRKD1,0%
same,%Inh,PRKD2,2%
same,%Inh,PRKD3,3%
same,%Inh,PRKG1,0%
same,%Inh,PRKG2,0%
same,%Inh,PRKR,0%
same,%Inh,PRKX,0%
same,%Inh,PRP4,0%
same,%Inh,PYK2,0%
same,%Inh,QSK,0%
same,%Inh,RAF1,1%
same,%Inh,RET,0%
same,%Inh,RIOK1,10%
same,%Inh,RIOK2,0%
same,%Inh,RIOK3,17%
OCCOCCn1ccc2ncnc(Nc3ccc(Oc4cccc(Cl)c4)c(Cl)c3)c21,%Inh,PRKCD,28%
same,%Inh,PRKCE,2%
same,%Inh,PRKCH,0%
same,%Inh,PRKCI,0%
same,%Inh,PRKCQ,0%
same,%Inh,PRKD1,0%
same,%Inh,PRKD2,0%
same,%Inh,PRKD3,0%
same,%Inh,PRKG1,4%
same,%Inh,PRKG2,0%
same,%Inh,PRKR,0%
same,%Inh,PRKX,3%
same,%Inh,PRP4,9%
same,%Inh,PYK2,0%
same,%Inh,QSK,0%
same,%Inh,RAF1,5%
same,%Inh,RET,0%
same,%Inh,RIOK1,0%
same,%Inh,RIOK2,0%
same,%Inh,RIOK3,0%
Fc1ccc(Nc2nccc(-c3c(-c4ccc(Cl)cc4)nn4ncccc34)n2)cc1F [GW829058],%Inh,PRKCD,0%
same,%Inh,PRKCE,18%
same,%Inh,PRKCH,0%
same,%Inh,PRKCI,22%
same,%Inh,PRKCQ,0%
same,%Inh,PRKD1,0%
same,%Inh,PRKD2,0%
same,%Inh,PRKD3,9%
same,%Inh,PRKG1,3%
same,%Inh,PRKG2,17%
same,%Inh,PRKR,0%
same,%Inh,PRKX,0%
same,%Inh,PRP4,0%
same,%Inh,PYK2,1%
same,%Inh,QSK,20%
same,%Inh,RAF1,18%
same,%Inh,RET,9%
same,%Inh,RIOK1,0%
same,%Inh,RIOK2,10%
same,%Inh,RIOK3,7%
Cl.Cn1ccc(-c2cccc(Nc3ccnc4cc(-c5nccs5)ccc34)c2)n1 [GW525701],%Inh,PRKCD,0%
same,%Inh,PRKCE,10%
same,%Inh,PRKCH,14%
same,%Inh,PRKCI,0%
same,%Inh,PRKCQ,0%
same,%Inh,PRKD1,0%
same,%Inh,PRKD2,0%
same,%Inh,PRKD3,14%
same,%Inh,PRKG1,22%
same,%Inh,PRKG2,0%
same,%Inh,PRKR,5%
same,%Inh,PRKX,0%
same,%Inh,PRP4,61%
same,%Inh,PYK2,45%
same,%Inh,QSK,4%
same,%Inh,RAF1,18%
same,%Inh,RET,5%
same,%Inh,RIOK1,14%
same,%Inh,RIOK2,22%
same,%Inh,RIOK3,0%
Cc1ccc(NC(=O)c2cccc(C#N)c2)cc1-c1ccc(C(=O)Nc2ccncc2)cc1 [GSK1398463],%Inh,PRKCD,7%
same,%Inh,PRKCE,5%
same,%Inh,PRKCH,27%
same,%Inh,PRKCI,0%
same,%Inh,PRKCQ,0%
same,%Inh,PRKD1,0%
same,%Inh,PRKD2,12%
same,%Inh,PRKD3,31%
same,%Inh,PRKG1,2%
same,%Inh,PRKG2,0%
same,%Inh,PRKR,0%
same,%Inh,PRKX,14%
same,%Inh,PRP4,0%
same,%Inh,PYK2,1%
same,%Inh,QSK,3%
same,%Inh,RAF1,51%
same,%Inh,RET,7%
same,%Inh,RIOK1,21%
same,%Inh,RIOK2,0%
same,%Inh,RIOK3,0%
FC(F)(F)c1cc(Nc2nccc(-c3c(-c4ccc(Cl)cc4)nn4ncccc34)n2)ccc1Cl [GW829351],%Inh,PRKCD,0%
same,%Inh,PRKCE,17%
same,%Inh,PRKCH,0%
same,%Inh,PRKCI,0%
same,%Inh,PRKCQ,3%
same,%Inh,PRKD1,0%
same,%Inh,PRKD2,0%
same,%Inh,PRKD3,0%
same,%Inh,PRKG1,23%
same,%Inh,PRKG2,0%
same,%Inh,PRKR,26%
same,%Inh,PRKX,0%
same,%Inh,PRP4,14%
same,%Inh,PYK2,0%
same,%Inh,QSK,0%
same,%Inh,RAF1,1%
same,%Inh,RET,0%
same,%Inh,RIOK1,0%
same,%Inh,RIOK2,0%
same,%Inh,RIOK3,0%
Cl.Fc1ccccc1COc1ccc(Nc2ncnc3ccc(-c4nnc(C(F)(F)F)o4)cc23)cc1Cl [GW424170],%Inh,PRKCD,0%
same,%Inh,PRKCE,0%
same,%Inh,PRKCH,2%
same,%Inh,PRKCI,15%
same,%Inh,PRKCQ,0%
same,%Inh,PRKD1,0%
same,%Inh,PRKD2,0%
same,%Inh,PRKD3,0%
same,%Inh,PRKG1,0%
same,%Inh,PRKG2,4%
same,%Inh,PRKR,0%
same,%Inh,PRKX,0%
same,%Inh,PRP4,16%
same,%Inh,PYK2,14%
same,%Inh,QSK,0%
same,%Inh,RAF1,7%
same,%Inh,RET,0%
same,%Inh,RIOK1,22%
same,%Inh,RIOK2,0%
same,%Inh,RIOK3,18%
COc1cc2ncnc(Nc3ccc(OCc4ccccc4Br)c(Cl)c3)c2cc1OC.Cl [GI261590],%Inh,PRKCD,0%
same,%Inh,PRKCE,8%
same,%Inh,PRKCH,0%
same,%Inh,PRKCI,33%
same,%Inh,PRKCQ,100%
same,%Inh,PRKD1,4%
same,%Inh,PRKD2,0%
same,%Inh,PRKD3,0%
same,%Inh,PRKG1,0%
same,%Inh,PRKG2,0%
same,%Inh,PRKR,0%
same,%Inh,PRKX,0%
same,%Inh,PRP4,0%
same,%Inh,PYK2,32%
same,%Inh,QSK,0%
same,%Inh,RAF1,21%
same,%Inh,RET,14%
same,%Inh,RIOK1,29%
same,%Inh,RIOK2,0%
same,%Inh,RIOK3,10%
O=c1cc(N2CCOCC2)nc2n(Cc3cccc(Cl)c3)ccn12 [GSK2296823],%Inh,PRKCD,0%
same,%Inh,PRKCE,8%
same,%Inh,PRKCH,0%
same,%Inh,PRKCI,22%
same,%Inh,PRKCQ,0%
same,%Inh,PRKD1,0%
same,%Inh,PRKD2,0%
same,%Inh,PRKD3,15%
same,%Inh,PRKG1,0%
same,%Inh,PRKG2,0%
same,%Inh,PRKR,0%
same,%Inh,PRKX,33%
same,%Inh,PRP4,4%
same,%Inh,PYK2,4%
same,%Inh,QSK,0%
same,%Inh,RAF1,6%
same,%Inh,RET,87%
same,%Inh,RIOK1,17%
same,%Inh,RIOK2,10%
same,%Inh,RIOK3,0%
COc1ccc(-c2nc3n(c2-c2ccncc2)CCC3)cc1 [SKF-104493],%Inh,PRKCD; 1 µM,0% and 8%
same,%Inh,PRKCE; 1 µM,45% and 8%
same,%Inh,PRKCH; 1 µM,6% and 7%
same,%Inh,PRKCI; 1 µM,0% and 50%
same,%Inh,PRKCQ,0%
same,%Inh,PRKD1; 1 µM,0% and 3%
same,%Inh,PRKD2; 1 µM,2% and 16%
same,%Inh,PRKD3; 1 µM,0% and 27%
same,%Inh,PRKG1; 1 µM,32% and 7%
same,%Inh,PRKG2; 1 µM,1% and 18%
same,%Inh,PRKR,0%
same,%Inh,PRKX,0%
same,%Inh,PRP4,13%
same,%Inh,PYK2,6%
same,%Inh,QSK; 1 µM,29% and 5%
same,%Inh,RAF1; 1 µM,0% and 15%
same,%Inh,RET; 1 µM,0% and 10%
same,%Inh,RIOK1; 1 µM,24% and 4%
same,%Inh,RIOK2; 1 µM,20% and 0%
same,%Inh,RIOK3; 1 µM,0% and 10%
CCCc1ccc(S(=O)(=O)NC2CCN(c3ccnc(Nc4ccc(OC)cc4)n3)C2)cc1 (stereo not drawn) [GSK1379737],%Inh,PRKCD,0%
same,%Inh,PRKCE,9%
same,%Inh,PRKCH,0%
same,%Inh,PRKCI,11%
same,%Inh,PRKCQ,0%
same,%Inh,PRKD1,0%
same,%Inh,PRKD2,3%
same,%Inh,PRKD3,9%
same,%Inh,PRKG1,0%
same,%Inh,PRKG2,0%
same,%Inh,PRKR,0%
same,%Inh,PRKX,0%
same,%Inh,PRP4,60%
same,%Inh,PYK2,10%
same,%Inh,QSK,0%
same,%Inh,RAF1,0%
same,%Inh,RET,28%
same,%Inh,RIOK1,0%
same,%Inh,RIOK2,0%
same,%Inh,RIOK3,0%
Cn1cc(-c2ccc3c(c2)CCN3C(=O)Cc2cccc(C(F)(F)F)c2)c2c(N)ncnc21 [GSK2606414],%Inh,PRKCD,1%
same,%Inh,PRKCE,0%
same,%Inh,PRKCH,23%
same,%Inh,PRKCI,15%
same,%Inh,PRKCQ,0%
same,%Inh,PRKD1,0%
same,%Inh,PRKD2,0%
same,%Inh,PRKD3,42%
same,%Inh,PRKG1,19%
same,%Inh,PRKG2,0%
same,%Inh,PRKR,0%
same,%Inh,PRKX,16%
same,%Inh,PRP4,9%
same,%Inh,PYK2,0%
same,%Inh,QSK,0%
same,%Inh,RAF1,14%
same,%Inh,RET,78%
same,%Inh,RIOK1,28%
same,%Inh,RIOK2,18%
same,%Inh,RIOK3,0%
